Screening results (PubChem)
aSyn UTR act – Activators working through SNCA 5'UTR binding (MLPCN); alpha-synuclein 5'UTR reporter, activators screen; activity score, % (tested at 7.5 µM), hits read low; 7.1% of 300,000 active; AID 1814; in the data active = activity score below about -60%
Numbers without * were called inactive. A selection follows.

SMILES | aSyn UTR act
Cc1cccc(C=Nc2ccc3c(c2)oc2ccccc23)c1O | -166.0*
FC(F)(F)c1cccc(-c2nc(-c3ccncc3)no2)c1 | -191.0*
O=C1C=C(c2cc3ccccc3s2)CCC1 | -86.3*
CCc1ccc(NC(=S)NC(=O)CC(C)C)cc1 | -154.0*
Cn1cccc1C(=O)OCc1ccc(C(C)(C)C)cc1 | -140.9*
CCOC(=O)c1ccc(NC(=O)c2ccco2)cc1 | -188.5*
Cc1cccc(NCCC(=O)c2ccc(Br)cc2)c1 | -93.6*
COc1ccc(NC(=O)C(=O)NCC(c2ccco2)N2CCc3ccccc32)cc1 (stereo unspecified) | 84.9
O=C(Nc1cccc(-c2cn3c(n2)SCC3)c1)c1ccc2ccccc2n1 | -141.0*
c1ccc(-c2noc(-c3ccc4c(c3)OCO4)n2)nc1 | 90.6
CC(=O)c1c(C)[nH]c(C(=O)OCc2cccc(C)c2)c1C | -89.6*
O=C(CSc1nnc(-c2ccc(F)cc2)o1)N1CCCC1 | -113.8*
Cc1ccc(C)c(NC(=O)/C(C#N)=C/c2cn(CC(=O)NCc3ccco3)c3ccccc23)c1 | 58.2
CC(C)NC(=O)c1cc(-c2ccc3c(c2)OCO3)on1 | -110.3*
CC(C)C(=O)Nc1ccc(NC(=O)c2ccccc2Cl)nc1 | -115.0*
CCN(CC)c1ccc(Nc2cc3n(c(=O)n2)CCc2cc(OC)c(OC)cc2-3)cc1 | 74.2
Cc1occc1C(=O)Nc1ccc2c(c1)CCC2 | -187.8*
C=CCn1c(-c2ccccc2)c[nH]c1=S | -120.4*
O=C(Cc1ccccc1)NC(=S)Nc1ccc2oc(-c3ccccc3F)nc2c1 | -187.2*
O=C(O)c1cccc(CSc2nnc(-c3ccc(Cl)cc3)o2)c1 | 54.8
CCC(C)(C)c1ccc(Oc2ccc(N)cc2)cc1 | 126.9
COc1ccc(NC(=O)c2ccc3ncsc3c2)cc1 | -167.8*
Nc1c(C(=O)Nc2ccccc2F)sc2nc(-c3cccnc3)ccc12 | -88.1*
COc1ccc2c(c1)CCc1c(C(=O)NCc3cccnc3)noc1-2 | -90.7*
Cn1c(-c2ccccc2)cnc1NCc1cc(Cl)ccc1O | -66.5*
SMILES | aSyn UTR act
O=C(CSc1ncnc2ccccc12)N1CCCC1 | -66.6*
COc1ccc(OCc2cnc(Cl)s2)cc1 | -82.0*
CSc1nnc(-c2ccccc2N=Cc2c(C)[nH]n(-c3ccc4ccccc4c3)c2=O)c(=O)[nH]1 | -73.4*
O=C(CSc1nnc(-c2ccc(O)cc2)o1)N1CCOCC1 | -76.8*
Cc1ccc(NC(=O)Nc2cnccn2)cc1Cl | -74.2*
CC(C)(C)SCCNC(=O)CSc1ccccc1 | -72.5*
O=C(Nc1cccs1)Nc1ccccc1Cl | -70.5*
CCOC(=O)c1oc2nc3c(cc2c1N)CCCC3 | -107.4*
Cc1ccc(NC(=O)Nc2cnccn2)cc1 | -118.3*
Cn1ccsc1=NC(=O)c1ccc(S(C)(=O)=O)cc1 | -61.7*
O=C(Nc1cc2c(cc1Br)OCCCO2)c1ccccc1 | -104.4*
COc1ccc(/C(N)=N/OC(=O)CCC2CCCC2)cc1 | -71.1*
Cc1cc(-c2nc3ncccc3o2)ccc1NC(=S)NC(=O)c1ccco1 | -67.0*
Cc1cc(NC(=O)CCl)n(-c2nc3ccccc3s2)n1 | -77.0*
CN(C)c1ccc(C(=O)NCC2CCCO2)cc1 (stereo unspecified) | -107.3*
CCCCOC(=O)c1ccc(NC(=O)C2CCCO2)cc1 (stereo unspecified) | -75.0*
CCOC(=O)C(C)On1c(-c2ccc(Cl)cc2)nc2ccc([N+](=O)[O-])cc21 (stereo unspecified) | -175.8*
CC(=O)N1CCN(c2ccc(NC(=O)c3ccccc3)cc2)CC1 | -105.6*
CSc1ccccc1-c1nc(-c2ccncc2)no1 | -194.6*
COCC(=O)Nc1c(C(=O)Nc2ccc3c(c2)OCO3)oc2ccccc12 | -116.7*
CN(C)S(=O)(=O)c1ccc2nc(NC(=O)c3cccs3)sc2c1 | -107.6*
Oc1ccc2ccccc2c1/C=N/Nc1nnc(-c2ncc[nH]2)c2ccccc12 | 101.7
COc1cc(SC)ccc1C(=O)Nc1ccccc1 | -184.1*
Cc1cccc(/C(N)=N/OC(=O)c2ccc(Br)o2)c1 | -210.1*
Cc1cccnc1NC(=O)Nc1ccc(F)cc1 | -144.1*
SMILES | aSyn UTR act
Nc1nc(-c2ccccc2)cc(-c2ccccc2O)n1 | -122.8*
O=C(N/N=C/c1ccc([N+](=O)[O-])o1)c1cc(-c2ccncc2)nc2ccccc12 | -66.7*
O=C(COC(=O)Cn1cnc2ccccc21)Nc1ccc2c(c1)C(=O)c1ccccc1C2=O | -153.1*
O=C(Nc1ccccc1)ON=C1c2ccccc2-c2ccccc21 | -106.1*
O=C1OC(c2ccc3c(c2)OCO3)N(C(=O)c2ccc(Cl)c(Cl)c2)c2ccccc21 (stereo unspecified) | -90.6*
Oc1[nH]c2ccccc2c1C=Nc1ccc2c(c1)OCCO2 | -76.0*
Cc1csc(N/N=C/c2c(F)cccc2Cl)n1 | -74.2*
O=C(CCS(=O)(=O)c1ccccc1)NC12CC3CC(CC(C3)C1)C2 | -179.3*
Cc1ccc2nc(NC(=O)C3CC3C)sc2c1 (stereo unspecified) | -104.9*
Fc1ccc(F)c(NC(=S)NCCc2ccccc2)c1 | -93.1*
CCS(=O)(=O)Nc1cccc(-c2nc3cccnc3s2)c1C | -98.5*
COc1ccc(-c2nnc(NC(=O)c3cccs3)s2)c(OC)c1 | -75.7*
CCOC(=O)/C=C/c1cnn(-c2ccccc2)c1 | -113.4*
Cc1sc(NC(=O)c2cccs2)c(C(N)=O)c1C | -254.8*
Cc1ccc(C(=O)/C=C/c2ccc(-c3ccc(C)cc3)o2)cc1 | -72.5*
CCOc1ccc(C2=Nn3c(nnc3-c3ccc(OC)cc3)SC2)cc1 | 84.3
CC(=O)NC(=S)Nc1sc2c(c1C#N)CCCCC2 | -119.5*
Cc1cnc(NC(=O)/C=C/c2ccc(Br)o2)s1 | -105.6*
CCC(C)(C)c1ccc2c(c1)C(=O)c1ccccc1C2=O | -71.5*
O=C(NC(=S)Nc1ccc(Br)cc1)C1CCC1 | -95.5*
CCCCC(=O)NC(c1cccs1)c1cc(Cl)c2cccnc2c1O (stereo unspecified) | 80.3
Cc1cc(COc2ccccc2)oc1C(=O)O | -107.5*
CSc1ccccc1C(=O)Nc1ncc(C)s1 | -62.8*
O=C(NC(=S)Nc1ccc2[nH]ncc2c1)c1ccccc1 | -115.0*
CC(C)(C)NC(=S)N/N=C\c1ccc(-c2ccc([N+](=O)[O-])cc2)o1 | -78.9*
SMILES | aSyn UTR act
CCOC(=O)c1sc(NC(=O)Nc2ccc(Cl)cc2)nc1C | -175.1*
CCC(C)c1ccc(OCC(=O)Nc2ccc(Cl)cn2)cc1 (stereo unspecified) | -72.3*
C=CCNC(=O)C1CC(=O)N(c2ccc(OCc3ccc(F)cc3)cc2)C1 (stereo unspecified) | -95.3*
O=C(NCc1cccnc1)/C(=C/c1ccc(-c2cccc(Cl)c2)o1)S(=O)(=O)c1ccccc1 | -193.2*
O=C(/C=C/c1ccccc1)Nc1cccnc1Oc1ccccc1F | -125.7*
COc1ccc(NC(=O)c2ccc(-c3ccccc3Cl)o2)cc1 | -156.2*
Cc1nc(NC(=O)c2ccc(OCC(C)C)cc2)sc1Cc1ccc2c(c1)OCO2 | -84.8*
CCNC(=S)Nc1ccc(-c2nc3ccccc3[nH]2)cc1 | -161.5*
O=C(O)C(C(=O)/C=C/c1ccco1)=C1SCCS1 | -69.2*
O=c1[nH]cnc2sc(-c3ccccc3)cc12 | -85.5*
CC(=Nc1cccc(C)c1)c1sc2ccccc2c1O | -215.0*
C/C(=N\Nc1cc(N2CCOCC2)ncn1)c1cccc([N+](=O)[O-])c1 | -81.4*
CCCc1nc2oc3ccccc3c(=O)c2c(=O)n1-c1ccc(C)cc1 | -83.9*
N#C/C(=C/c1cccs1)c1nc2ccccc2[nH]1 | -201.4*
